These results are taken from PubChem BioAssay AID1851 (National Center for Advancing Translational Sciences (NCATS), 2009).

SMILES strings stand for the structures. Screen size: about 16,000 compounds; about 5,800 (36%) were called active. About 23% were inconclusive and are not listed. This is one part of the list. Values without a mark were called inactive. Calls follow the shape of the dose curve; as a rule, active = well fitted curve in the direction sought with a large enough effect; inconclusive = small, poorly fitted or top-dose-only effect, or effect the other way; inactive = no such curve, though single readings can be large or run the other way.
% is scaled to controls: 0 for no effect and ±100 for the full control effect.

Cytochrome P450 2C19 (Homo sapiens), sequence (P33261 whole entry, looked up): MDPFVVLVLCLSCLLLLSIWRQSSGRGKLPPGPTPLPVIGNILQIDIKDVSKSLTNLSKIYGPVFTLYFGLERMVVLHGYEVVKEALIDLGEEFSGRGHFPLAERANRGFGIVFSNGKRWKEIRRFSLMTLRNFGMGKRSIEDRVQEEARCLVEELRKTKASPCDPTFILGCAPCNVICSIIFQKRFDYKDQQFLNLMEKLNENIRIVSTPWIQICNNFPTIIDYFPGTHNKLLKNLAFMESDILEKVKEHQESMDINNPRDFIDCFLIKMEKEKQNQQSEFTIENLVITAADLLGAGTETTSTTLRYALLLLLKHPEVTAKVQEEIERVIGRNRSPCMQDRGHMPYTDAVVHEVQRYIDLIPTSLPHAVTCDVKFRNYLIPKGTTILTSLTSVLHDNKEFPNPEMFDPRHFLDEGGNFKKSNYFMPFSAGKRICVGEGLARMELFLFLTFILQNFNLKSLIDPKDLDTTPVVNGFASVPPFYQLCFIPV

The experiment has as its target Cytochrome P450 2C19 (Homo sapiens) (UniProt P33261). Briefly: Cytochrome panel assay with activity outcomes. To be noted: recombinant CYP, pro-luciferin dealkylation, luminescence, p450-cyp2c19; series mostly up to 57.1 µM; activity, negative = inhibition: at the top concentration.
On to `CN(C)CCNC(=O)Cn1nc(-c2ccc(Cl)cc2)ccc1=O`, for which the “activity, negative = inhibition” value was -7.39%.

In the case of `C/C(=C\C(=O)c1ccc(Cl)cc1)NCc1ccc2c(c1)OCO2`, the AC50 is 2.51 µM (active).

Regarding `COc1ccc(CSc2nnnn2C)cc1[N+](=O)[O-]`, the AC50 is 10 µM (active).

`O=C(c1cnccn1)N1CCC2(CC1)CCN(c1ncccn1)CC2`: the “activity, negative = inhibition” value is -1.14%.

Regarding `C=N[C@H](C(=O)N[C@@H]1C(=O)N2[C@@H]1SC(C)(C)[C@@H]2C(=O)O)c1ccccc1`, the “activity, negative = inhibition” value was -3.23% [at 25.6 µM].

As to `CC(=O)N=c1sc(S(N)(=O)=O)nn1C`, the “activity, negative = inhibition” value was -1.35% [at 25.6 µM].

In the case of `Cc1ccccc1C(=O)Nc1ccc(N2CCOCC2)nc1`, the “activity, negative = inhibition” value was -14.6%.

With `Cc1ccc(NC(=O)CCC(=O)c2ccc(F)cc2)cc1Cl`, the AC50 was 3.98 µM (active).

In the case of `COc1ccccc1CNCc1cccs1`, the AC50 is 8.91 µM (active).

In the case of `CC(=O)NCCc1ccc(O)c(O)c1`, the “activity, negative = inhibition” value was -0.0511%.

Turning to `C[C@@H](C(=O)Nc1ccc2ccccc2c1)[C@H]1C[C@]1(C)[C@H](NS(=O)(=O)c1ccc(-c2ccccc2)cc1)c1ccccc1`, the “activity, negative = inhibition” value is -37.2%.

For `O=C(Nc1ccccc1N1CCOCC1)c1ccccc1[N+](=O)[O-]`, the “activity, negative = inhibition” value is -26.2%.

On to `Cn1c(CN2CCCCC2)nc2cc(NC(=O)c3ccc(Cl)cc3)ccc21`, for which the AC50 is 28.2 µM (active).

Consider `NCc1ccccc1CC(=O)N[C@@H]1C(=O)N2C(C(=O)O)=C(CSc3nnnn3CC(=O)O)CS[C@@H]12`, for which the “activity, negative = inhibition” value is 13.7% [at 25.6 µM].

For the compound `O=C(O)[C@@H]1CCCN1Cc1ccc2c(c1)OCO2`, the activity, negative = inhibition is 14.1% [at 11.4 µM].

On to `Cc1c(OC(=O)c2ccc([N+](=O)[O-])cc2)c2c(c[n+]1C)COC(C)(C)OC2`, for which the “activity, negative = inhibition” value is 20.4%.

As to `COC(=O)Nc1ccc2[nH]cc(CCNC(C)=O)c2c1`, the “activity, negative = inhibition” value is -26.7%.

`O=C(NC(=S)Nc1nc(-c2ccc(Br)cc2)cs1)c1cccnc1`: the AC50 is 10 µM (active).

On to `CCn1c(CSCc2ccc(C)cc2)nnc1SCC(=O)NCc1ccccc1`, for which the AC50 was 14.1 µM (active).

For `Cc1ccc(S(=O)(=O)N(C)c2cc(S(=O)(=O)N3CCC(C)CC3)c(C)cc2C)cc1`, the AC50 is 3.16 µM (active).

As to `O=C(NC1CCCC1)C(c1ccsc1)N(Cc1ccccc1)C(=O)Cc1cccs1` (stereo not given), the half-maximal activity concentration (AC50) is 5.01 µM (active).

`CC(C)(C)c1cccc(Oc2nn[nH]n2)c1`: the AC50 was 7.94 µM (active).

Consider `Cc1cc(C2C(C#N)=C(N)OC3=C2C(=O)CC(C)(C)C3)c(C)s1` (stereo not given), for which the half-maximal activity concentration (AC50) is 4.47 µM (active).

Take `Cc1ccc(NC(=O)CSc2nnc(-c3ccncc3)o2)cc1`: the “activity, negative = inhibition” value is -29.9%.

Turning to `O=C(/C=C\NCC(=O)c1ccccc1)c1ccc(F)cc1`, the AC50 was 2 µM (active).

Turning to `CCn1c(C)cc(/C=C2\SC(=O)N(CC(=O)Nc3ccc(C)c(C)c3)C2=O)c1C`, the AC50 was 1.12 µM (active).

With `CCn1c(CCNC(=O)c2ccccc2Cl)n[nH]c1=S`, the “activity, negative = inhibition” value is -10.1%.

Consider `CCCCOc1ccc(/C=C/C(=O)NCCc2nc3ccccc3[nH]2)cc1`, for which the AC50 is 3.98 µM (active).

For `CN(C)c1ncc2nc(-c3cc(F)cc(F)c3)c(=O)n(C[C@H]3CCCO3)c2n1`, the “activity, negative = inhibition” value is -6.59%.

Turning to `COc1ccccc1S(=O)(=O)Nc1ccc(-c2nnc3n2CCCCC3)cc1`, the “activity, negative = inhibition” value is -33%.

For `COc1ncc2ncc(=O)n(CCC#N)c2n1`, the “activity, negative = inhibition” value is 5.25%.

`c1ccc2nc(C3=NCCN3)ccc2c1`: the AC50 result is “inactive”.

In the case of `CC(C)CCNC(=S)NC1CCCC1`, the AC50 is 10 µM (active).

In the case of `COc1cccc(C(=O)NCCN2CCN(c3ccc(Cl)cc3)CC2)c1`, the “activity, negative = inhibition” value is -19%.

For `CN(C)CCOC(=O)c1ccc(N)cc1`, the activity, negative = inhibition is -21.2% [at 11.4 µM].

As for `COc1cccc(-c2csc(N3CCN(CC(=O)NNC(=O)c4ccc(Cl)cc4)CC3)n2)c1`, the AC50 was 1.26 µM (active).

Take `N#Cc1ccc(CN2CC3(CCN(C(=O)c4cccc(F)c4)CC3)C2)cc1`: the AC50 was 2 µM (active).

Turning to `COc1ccc(NC(=O)COC(=O)c2c(-c3ccccc3)noc2C)cc1`, the AC50 is 8.91 µM (active).

As to `CCOC(=O)n1ccn(C)c1=S`, the “activity, negative = inhibition” value is 10.6% [at 25.6 µM].

Consider `O=C(O)[C@@H]1Cc2c([nH]c3ccccc23)[C@@H](CCCCO)N1`, for which the activity, negative = inhibition is 17.4% [at 11.4 µM].

As for `NS(=O)(=O)c1ccc(NCc2nc3ccccc3[nH]2)cc1`, the activity, negative = inhibition is 39.2% [at 11.4 µM].

As to `CCNc1ncc2nc(-c3cn(C)c4ccccc34)c(=O)n(Cc3ccc(F)cc3)c2n1`, the “activity, negative = inhibition” value is -44.7%.

Regarding `O=C1Nc2ccccc2C(O)(C(=O)NCc2ccc3c(c2)OCO3)N1c1ccc(Cl)c(Cl)c1` (stereo not given), the “activity, negative = inhibition” value is -26.2%.

`Cc1ccc(NC(=O)Nc2ncccc2C)cc1`: the AC50 was 15.8 µM (active).

Take `O=C(O)c1ccc(SSc2ccc(C(=O)O)cn2)nc1`: the AC50 is 2.51 µM (active).

As to `Cc1ccc(S(=O)(=O)N2CCN(C(=O)c3ccccc3)C2C(C)C)cc1` (stereo not given), the AC50 was 7.08 µM (active).

As for `Cc1ccc(Sc2cc(Cl)nc(N)n2)cc1`, the “activity, negative = inhibition” value was 15.3%.

With `CCN(CC)CCCCCCCCOC(=O)c1cc(OC)c(OC)c(OC)c1`, the “activity, negative = inhibition” value is -15.4%.

Consider `Cc1nn(C)cc1CNC(=O)CCC(=O)O`, for which the “activity, negative = inhibition” value was -3.78%.

`CC(C)Oc1cccc(C(=O)NC(=S)N2CCN(c3ccc(C(F)(F)F)cc3[N+](=O)[O-])CC2)c1`: the AC50 is 8.91 µM (active).

By AC50 is commonly meant the concentration giving half of the maximal activity seen.
